KCNQ2 inh: inhibitors of rat KCNQ2 potassium channel | O88943 | CHO-K1 KCNQ2, FluxOR thallium flux, 20 min; hits give low values | B-score at 10 µM | 310,000 tested, 1.1% active;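 active means fluorescence ratio B-score at most minus 3 library SDs, with starting brightness B-score within 2 library SDs, cut at about -5.5 in these data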
KCNQ2 pot: potentiators of rat KCNQ2 potassium channel; O88943; CHO-K1 KCNQ2, FluxOR thallium flux fluorescence; hits give high values; 310,000 tested, 0.54% active; B-score at 10 µM;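 active means fluorescence ratio B-score at least 3 SD of library B-scores, with initial fluorescence B-score within 3 of them, cut at about 5.3 in these data; same plate scores as AID 2156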;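 further: B-score of peak minus minimum over baseline fluorescence ratio after K+ and Tl+ stimulus; positive B-score means potentiation of KCNQ2 with more thallium influx and brighter signal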
KCNQ2 inh conf: confirmation of rat KCNQ2 potassium channel inhibitors | shares compounds with KCNQ2 inh | KCNQ2-expressing cells, thallium flux, inhibition; hits give low values | activity change, negative = inhibition, % at 10 µM | 1,000 tested, 57% active | AID 493025;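 further: 0% = vehicle wells and values are ratio percent relative to vehicle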
KCNQ1 spec: KCNQ2 inhibitor that also affects human KCNQ1 channel | shares compounds with KCNQ2 inh | activity change, negative = inhibition, % at 10 µM | KCNQ1-expressing cells, FluxOR thallium flux fluorescence; hits give low values | 1,000 tested, 15% active;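 active means activity change at least 3 SD of negative controls below their mean in both duplicate wells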;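 further: CHO cells stably transfected with KCNQ1 and depolarized by potassium stimulus; peak minus minimum fluorescence over baseline after thallium addition; 0% = vehicle negative control and -100% = blank without thallium stimulus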
Target sequence (P51787 whole entry, looked up): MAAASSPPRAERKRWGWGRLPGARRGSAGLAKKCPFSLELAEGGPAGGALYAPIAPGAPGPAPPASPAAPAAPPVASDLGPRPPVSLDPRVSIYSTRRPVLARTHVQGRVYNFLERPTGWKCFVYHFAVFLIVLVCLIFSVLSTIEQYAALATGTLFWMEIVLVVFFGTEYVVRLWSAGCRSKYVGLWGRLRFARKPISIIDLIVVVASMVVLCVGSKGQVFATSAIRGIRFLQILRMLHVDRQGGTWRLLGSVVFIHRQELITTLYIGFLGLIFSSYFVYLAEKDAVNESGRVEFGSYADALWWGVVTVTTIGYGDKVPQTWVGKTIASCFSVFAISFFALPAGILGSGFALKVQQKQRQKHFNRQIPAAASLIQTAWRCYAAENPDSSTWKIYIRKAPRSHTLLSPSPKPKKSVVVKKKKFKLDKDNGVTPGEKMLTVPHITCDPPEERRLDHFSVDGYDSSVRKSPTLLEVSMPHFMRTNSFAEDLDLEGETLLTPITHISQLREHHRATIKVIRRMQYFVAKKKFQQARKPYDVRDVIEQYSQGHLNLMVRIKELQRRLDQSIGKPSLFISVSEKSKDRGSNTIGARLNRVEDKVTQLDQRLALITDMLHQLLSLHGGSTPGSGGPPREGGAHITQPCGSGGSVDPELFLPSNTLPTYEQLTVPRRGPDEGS
CHO parental ctr: KCNQ2 inhibitor counter-screen hit in parental CHO cells; shares compounds with KCNQ2 inh; thallium flux counter-screen; hits give low values; activity change, % at 10 µM; 1,000 tested, 14% active; AID 493029;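 further: 0% = vehicle negative controls with stimulus buffer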
KCNQ2 inh confirm: blocks rat KCNQ2 current in automated patch clamp. 550 tested, 49% active. shares compounds with KCNQ2 inh. KCNQ2-expressing cells. calls only at 10 µM
The depositor's hits bear a star; i = inactive; · = not tested or not shown; + = active, no number. Hits are enriched below; roughly 1.6% of the tested compounds scored in any of these assays. Unless noted, how the calls were made is not given here.

SMILES	KCNQ2 inh	KCNQ2 pot	KCNQ2 inh conf	KCNQ1 spec	CHO parental ctr	others
Cc1noc(C)c1C(=O)OCC(=O)c1c[nH]c2ccccc12	i	·	·	·	·
O=C(O)c1ccc(NC(=S)NC(=O)c2cccc(COc3ccccc3)c2)cc1	i	·	·	·	·
CCOC(=O)c1cnc2ccc(C)cc2c1Sc1ccccc1	-7.11*	-7.11	-28.5%*	i	i	KCNQ2 inh confirm=+
O=C(c1nnsc1S(=O)(=O)c1ccc(Cl)cc1)N1CCOCC1	i	5.03	·	·	·
CC(=O)N(CCC(Cc1ccccc1)c1ccc2c(c1)OCO2)Cc1ccccc1F (stereo not given)	-7.16*	-7.16	-35.0%*	i	i	KCNQ2 inh confirm=i
CCN(CC)CCN(C(=O)c1ccc(Br)s1)c1nc2cc3c(cc2s1)OCCO3	i	1.96	·	·	·
COc1ccccc1CC(=O)NC1CCCc2ccccc21 (stereo not given)	-7.14*	-7.14	-24.0%*	i	i	KCNQ2 inh confirm=+
COCc1cc(C)nc(SCC(=O)Nc2ccccc2C)c1C#N	i	0.69	·	·	·
C=CCn1c(=O)/c(=C2/Sc3cc(OC)ccc3N2C)s/c1=C1\C(=O)N(CC)C(=S)N1C	i	2	·	·	·
COc1cccc(NC(=O)C(NCC2CCCCC2)c2ccccc2)c1 (stereo not given)	-10*	-10	-28.5%*	i	i	KCNQ2 inh confirm=+
CN(CCOc1ccccc1)S(=O)(=O)c1ccc2oc3ccccc3c2c1	-7.8*	-7.8	-16.5%*	i	i	KCNQ2 inh confirm=i
COCC(=O)Nc1sc2c(c1C(=O)OC)CCCC2	i	·	·	·	·
CCCc1nc(SCC(=O)O)c2sc(=S)n(-c3ccccc3)c2n1	i	1.76	·	·	·
O=C(NC(Cc1c[nH]c2ccccc12)C(=O)O)c1cccs1 (stereo not given)	i	·	·	·	·
O=C(OCC(=O)N1CCOCC1)c1cc(F)c(F)cc1Cl	i	·	·	·	·
COc1cccc(NC(=O)c2cncs2)c1	i	2.92	·	·	·
N/C(=N\OC(=O)c1ccccc1Cl)c1ccccc1	i	·	·	·	·
Clc1ccc(CSc2cc3c(nn2)-c2ccccc2CC3)cc1	-10.4*	-10.4	-37.5%*	-41.0%*	-28.5%*	KCNQ2 inh confirm=i
CC(=O)NCCc1ccc(S(=O)(=O)N2CCN(c3nc(-c4ccccc4)c(C)s3)CC2)cc1	i	·	·	·	·
CC1CCc2sc(C(=O)NN=C3CCC(c4ccccc4)CC3)cc2C1 (stereo not given)	i	0.75	·	·	·
CN(Cc1ccccc1)C(=O)COc1ccccc1Cl	i	·	·	·	·
Fc1ccccc1OCC1CCCN(Cc2nc(CC3CC3)no2)C1 (stereo not given)	i	·	·	·	·
Cc1ccc(-c2cc(C(=O)N3CCC(C)CC3)c3ccccc3n2)cc1	-8.3*	-8.3	-29.0%*	i	i	KCNQ2 inh confirm=i
O=C(/C=C/c1ccc([N+](=O)[O-])cc1)c1cccs1	i	·	·	·	·
O=C(Nc1ccccc1F)c1cc(-c2ccco2)nc2ccccc12	i	0.04	·	·	·
SMILES	KCNQ2 inh	KCNQ2 pot	KCNQ2 inh conf	KCNQ1 spec	CHO parental ctr	others
CCOC(=O)C1(C)NC(c2ccccc2F)C2C(=O)N(CC)C(=O)C21 (stereo not given)	i	·	·	·	·
C[C@@H]1C=C(C(=O)N2CCN(Cc3ccccc3)CC2)O[C@H](OCc2ccc(CO)cc2)C1	i	·	·	·	·
COc1ccc(CNC(=O)CN(Cc2ccc(C)cc2)S(=O)(=O)c2ccc(Cl)cc2)cc1	-6.67*	-6.67	i	i	i
CCOC(=O)c1c(C)n(C)c2ccc(OCC(O)CNC(CC)CO)cc12 (stereo not given)	i	1.21	·	·	·
Cc1cc(NC(=O)C(C)SCC(=O)Nc2cc(C(F)(F)F)ccc2N2CCOCC2)no1 (stereo not given)	i	·	·	·	·
COC1CCCN(Cc2c(C(=O)N3CCN(C4CCCCC4)CC3)nc3ccccn23)C1 (stereo not given)	i	·	·	·	·
CCOc1ccc2c(c1)-c1c(ssc1=S)C(C)(C)N2C	-7*	-7	i	i	i
COc1ccc(-c2nc(CSCC(=O)NC3CCCc4ccccc43)c(C)o2)cc1 (stereo not given)	-7.35*	-7.35	-29.0%*	i	i	KCNQ2 inh confirm=+
O=C(COc1ccccc1)N=C1SC2CS(=O)(=O)CC2N1c1ccc(F)cc1 (stereo not given)	i	0.44	·	·	·
CN(C(=O)/C=C/c1ccc2c(c1)OCO2)c1ccccc1	-6.61*	-6.61	-23.0%*	i	i	KCNQ2 inh confirm=i
CCOC(=O)C1(Cc2cccc(OC)c2)CCCN(C(=O)CCN2CCCO2)C1 (stereo not given)	i	0.72	·	·	·
COc1ccc(NC(=O)c2cccc(N3C(=O)NC4CC3(C)Oc3ccccc34)c2)cc1 (stereo not given)	i	·	·	·	·
Cc1ccc(S(=O)(=O)N2CCC(=O)N(C(COCc3ccc(Cl)c(Cl)c3)Cc3ccccc3)CC2)cc1 (stereo not given)	i	·	·	·	·
CCCN(CCC)CCNC(=O)c1cc2c(-c3ccc(Cl)cc3)nn(C)c2s1	-7.3*	-7.3	-34.0%*	i	i	KCNQ2 inh confirm=i
CCOC(=O)c1ccc(CC(=O)c2ccc(O)cc2O)o1	i	·	·	·	·
Cc1ccc(N/C=C/C(=O)c2cccs2)cc1C	i	·	·	·	·
Fc1ccc(C(c2nnnn2C2CCCC2)N(Cc2ccco2)CC2CCCO2)cc1 (stereo not given)	i	·	·	·	·
CCN(CC)CCCNC1CCS(=O)(=O)C1 (stereo not given)	-6.71*	-6.71	i	i	i
COC(=O)c1cccc(NC(=O)c2cccnc2C(=O)O)c1C	i	0.87	·	·	·
Cc1cc2c(N=NC(=O)C3CC3c3ccccc3)c(O)[nH]c2cc1Br (stereo not given)	i	·	·	·	·
CCc1nc(Nc2ccc3c(c2)OCCO3)c2oc3ccccc3c2n1	i	·	·	·	·
COCc1cc(CN2CCN(C)CC2)c(O)c2ncccc12	i	·	·	·	·
CC1=C(C(=O)NC(C)c2ccc3c(c2)OCCO3)C2(CCC(C)CC2)OC1=O (stereo not given)	-10.5*	-10.5	-26.5%*	i	i	KCNQ2 inh confirm=+
COc1ccc(CN(C(=O)c2ccco2)c2ccc(C)c(C)c2)cc1	-6.66*	-6.66	i	i	i
COc1ccccc1N1CCN(C(=O)c2cc(=O)c3ccc(C)cc3o2)CC1	i	0.17	·	·	·
SMILES	KCNQ2 inh	KCNQ2 pot	KCNQ2 inh conf	KCNQ1 spec	CHO parental ctr	others
CCc1ccc(NC(=O)CSc2nc(=O)n(CCN(C)C)c3c2CCCC3)cc1	i	0.65	·	·	·
O=C(O)C1(c2ccccc2)CCN(S(=O)(=O)c2cccc(Cl)c2)CC1	i	·	·	·	·
Cc1nn(C)cc1C(=O)Nc1cc(Oc2ccc(Cl)cc2)cc([N+](=O)[O-])c1	i	·	·	·	·
O=C(N1CCCC1)C12CC3CC(CC(Cl)(C3)C1)C2	i	1.45	·	·	·
Cc1cccc(-c2nnc(SCc3ccc(C#N)cc3)n2Cc2ccco2)c1	-8.81*	-8.81	-26.0%*	i	i
COc1ccc(-c2cc(C(=O)Nc3ccccc3O)c3ccccc3n2)cc1OC	-6.88*	-6.88	i	i	i
Cc1ccc(C(CCN(Cc2ccccc2)C(=O)c2ccco2)c2ccco2)cc1 (stereo not given)	-8.01*	-8.01	-27.0%*	i	i	KCNQ2 inh confirm=i

Source: PubChem
